# Assay outcomes deposited in PubChem BioAssay by National Center for Advancing Translational Sciences (NCATS).
# Shown are actives, neighbours in structure and some others; about 3.2% of the full set was active somewhere.
# GLP-1R agonist = activates the human GLP-1 receptor | HEK293 GLP-1R CRE-luciferase, luminescence, 4-6 h; cells express a hypersensitive GLP-1R form | AID 624172 | hit rate 0.007% among 380,000 | P43220 | Potency, µM (top dose mostly 45.6 µM), without a hit: at the top dose activation, usual class: activators; also: % of control where 0% means no effect
# GLP1R inv ag = GLP-1 receptor (human) inverse agonism | P43220 | HEK293 GLP-1R CRE-luciferase, luminescence, 24 h; GLP-1R form is constitutively active | Potency, µM (highest dose often 38.3 µM), for the others: at the highest dose activity change, negative = inhibition, actives largely listed as inhibitors | hit rate 1.6% among 410,000 | AID 624417; also: % is scaled to controls: 0 for no effect and ±100 for the full control effect; nearly all actives have a fitted effect of over 55% in size
#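 Luminescence readout: a drop in cAMP-driven luciferase signal flags inverse agonism at a constitutively active GLP-1R stably expressed in HEK293. Compound exposure lasted 24 hr at 37 deg C, 5% CO2.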
# GLP1R cytotox = cytotoxicity in counter-screen for GLP-1R inverse agonists; HEK293 cAMP-luciferase reporter cells, luminescence, 24 h; Potency, µM (top dose mostly 38.3 µM), for the others: top-dose activity change, negative = inhibition, usual class: inhibitors; hit rate 0.13% among 410,000;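 also: loss of luciferase light is scored as toxicity; % is scaled to controls: 0 for no effect and ±100 for the full control effect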
#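 Cells in DMEM/10% Nu serum/1% pen-strep, 1536-well format. Pre-incubated 12 h, dosed with 23 nL compound, incubated a further 24 h. Luciferase detection, 12 min at room temp, luminescence.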
# ClpP mod = qHTS Assay for Activators of ClpP | AID 651965, 2013 | purified B. subtilis ClpP, FRET peptide cleavage, 20 min | ATP-dependent Clp protease proteolytic subunit (Bacillus subtilis (strain 168)), P80244 | Potency, µM (doses to about 57.5 µM), for the others: top-dose activity change, negative = active | hit rate 1.9% among 340,000; active = well fitted falling curve with a large enough effect; inconclusive = small, poorly fitted or top-dose-only effect; inactive = no such curve, though single readings can be large or run the other way; also: the source files actives as falling curves though it sought activators and does not explain the sign; nearly all actives have a fitted effect of over 65% in size
#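 Buffer: 100 mM Tris/HCl pH8, 100 mM KCl, 0.05% low protease BSA, 2.5% glycerol, 0.01% Tween-20. ClpP 10 microg/mL final; 20 min RT; delta FRET normalized to ADEP and DMSO controls.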
# Starred values were filed as active, the others as inactive; ? = inconclusive; / = no result given. Unless noted, calls follow the shape of the dose curve; as a rule, active = well fitted curve in the direction sought with a large enough effect; inconclusive = small, poorly fitted or top-dose-only effect, or another doubt; inactive = no such curve, though single readings can be large; an effect the other way counts as inactive or inconclusive. Potency is read from the fitted curve at half-maximal effect.
SMILES,GLP-1R agonist,GLP1R inv ag,GLP1R cytotox,ClpP mod
O=C(Nc1cccc(C(F)(F)F)c1)C1CCN(c2nnc(-n3cccc3)s2)CC1,/,?,-7.1%,1.5%
Cc1ccc(Cl)cc1N1CCN(CCNC(=O)Nc2ccccc2Cl)CC1,0.8%,-21.1%,-5.5%,1.4%
Cn1c(/C=C/c2ccc(Cl)cc2)c([N+](=O)[O-])c(=O)n(C)c1=O,-4.9%,0.794µM*,?,-1.5%
O=C(Nc1ccc(C(=O)OCc2cc(=O)n3c4c(sc3n2)CCCC4)cc1)c1ccccc1,/,8.2%,1.0%,-2.0%
CCOC(=O)[C@H]1[C@H]2COc3ccc(Cl)cc3[C@@H]2N2C(=O)c3cc(Br)ccc3NC(=O)[C@@]12C,-2.4%,3.55µM*,1.4%,-0.4%
Cc1cc(C)n(-c2nc(NCC(C)O)c3c4c(sc3n2)COC(C)(C)C4)n1 (stereo not drawn),-1.1%,0.0%,?,28.2µM*
COc1ccc(N2CCN(c3oc(COc4ccccc4)nc3C#N)CC2)cc1,3.9%,2.82µM*,1.9%,-3.5%
Cc1ccc2c(ccc[n+]2CC(=O)c2ccccc2)c1,0.8%,-26.2%,-5.4%,17.8µM*
CC1(C)CC(NC(=O)C(C)(C)Oc2ccc(Cl)cc2)CC(C)(C)N1,5.0%,?,9.6%,-1.9%
C=C(C)CNC(=S)NNC(=O)CCn1c2cc(Cl)ccc2c2ccc(Cl)cc21,-12.1%,11.2µM*,-7.6%,-0.7%
O=S(=O)(O)OCC1OC(OC2(COS(=O)(=O)O)OC(COS(=O)(=O)O)C(OS(=O)(=O)O)C2OS(=O)(=O)O)C(OS(=O)(=O)O)C(OS(=O)(=O)O)C1OS(=O)(=O)O (stereo not drawn),-2.8%,/,/,/
CC(C)c1nc2sc3c(=O)n(N)cnc3c2c2c1COC(C)(C)C2,21.6%,50.9%,2.1%,15.8µM*
CCN(CC)CCSc1nnc2c3cc(C)ccc3n(Cc3ccccc3)c2n1,24.2%,12.6µM*,?,/
S=C(NCc1ccc(Cl)cc1)Nc1ccc(Cl)cc1Cl,-18.1%,?,10.8%,-2.0%
O=C(/C=C/c1ccc2c(c1)OCO2)NCCSCc1ccc(Cl)cc1Cl,-3.2%,?,-25.6%,-1.3%
O=C1CC(O)(c2ccccc2)C(c2ccccc2)=C1c1ccccc1 (stereo not drawn),-4.5%,10µM*,-11.2%,-0.2%
Cc1cccc(N2C(N)=C(C#N)C(C#N)(C#N)C2c2ccccc2)c1 (stereo not drawn),1.7%,?,-16.9%,14.1µM*
CCc1ccc(OCC(=O)N(Cc2ccc(C)o2)C2CCS(=O)(=O)C2)cc1 (stereo not drawn),/,-8.3%,-3.3%,2.2%
CCOCCn1c(COc2ccc(C)cc2)nc2ccccc21,9.0%,7.08µM*,0.0%,1.3%
CCOc1ccc(N(C)S(=O)(=O)c2cc(-c3cc(C)no3)ccc2CC)cc1,-4.4%,8.91µM*,2.7%,1.0%
CCCCCCCC(=O)Nc1ccc(C(=O)N/N=C/c2cccc([N+](=O)[O-])c2)cc1,-12.9%,-26.1%,-12.2%,28.2µM*
CCC(C(=O)NCc1ccccc1)n1c(C2CCN(C(C)=O)CC2)nc2ccccc21 (stereo not drawn),/,19.5%,-1.0%,0.2%
CCc1ccccc1NC(=O)Cc1ccc(-n2c(C)nc3cccnc32)cc1,/,8.1%,0.4%,-1.0%
CCOC(=O)c1cnn(-c2nc3c(C)cccc3s2)c1C,-5.5%,0.2%,-1.8%,-3.1%
O=C(Oc1cccc2cccnc12)c1ccco1,-0.7%,10µM*,?,1.4%
SMILES,GLP-1R agonist,GLP1R inv ag,GLP1R cytotox,ClpP mod
CCc1ccccc1NC(=O)C(=O)NCCc1sc(-c2cccc(F)c2)nc1C,/,-6.1%,1.1%,22.2%
CCOC(=O)c1c(-c2ccccc2)oc2ccc(OCC)cc12,32.1%,10µM*,4.0%,/
Cn1c(C=O)c(C#Cc2ccccc2)c2ccccc21,16.4%,?,58.1%,-26.8%
CCOC(=O)c1nn(-c2ccccc2)c(C(=O)OCC)c1N,9.1%,45.0%,?,2µM*
Cc1cc(C)n(-c2nc(NCC3CCCO3)c3c4c(sc3n2)COC(C)(C)C4)n1 (stereo not drawn),1.1%,?,3.16µM*,64.4%
COc1ccc(S(=O)(=O)N2CCCCCC2)cc1C(=O)NCc1ccccc1Cl,2.2%,9.0%,8.9%,25.1µM*
O=C(COC(=O)Cc1ccc(Br)cc1)NCC1CCCO1 (stereo not drawn),-7.5%,3.3%,3.2%,-3.4%
O=C(COc1ccccc1C(=O)Nc1ccccc1)Nc1cccc(Br)c1,/,/,/,-22.7%
Fc1ccc(CNc2nc(-c3ccccc3)cc(C(F)(F)F)n2)cc1,-3.4%,?,-3.2%,?
